{
  "source": "ChEMBL document CHEMBL3988442",
  "about": "“University of Dundee, Small-Polar-MMV Screening Library” (2021)",
  "note": "Hit rate of the full screen: of about 48,000 compounds, about 13,000 (27%) showed an effect of 50% or more. Some of the results follow.",
  "data": [
    {"tested_on": "Wolbachia pipientis", "assay": "Anti-Wolbachia Cell-Based Screen", "assay_type": "functional", "set-up": "scale not given: in the data most compounds retested in dose-response had high values", "conditions": "5 µM", "units": {"Percent Effect": "%"}, "values": [
      {"compound": "O=C(CCCc1cn[nH]c1)N1C[C@H](CO)C[C@H](CN2CCCC2)C1", "Percent Effect": 5.812},
      {"compound": "Cc1ccc2c(c1)[C@@H](CC(=O)N1CCOCC1)CCO2", "Percent Effect": 86.47},
      {"compound": "CCc1nc(C2CCCN2C(=O)CCc2nc(C(C)(C)C)no2)no1", "note": "(stereo unspecified)", "Percent Effect": 121.6},
      {"compound": "Cc1nc(-c2noc3ccc(C(=O)NCCN4CCOCC4)cc23)co1", "Percent Effect": -13.78},
      {"compound": "CCOc1ccc(C(=O)N2CCC(Oc3ccccc3)(C(=O)O)CC2)o1", "Percent Effect": -0.9818},
      {"compound": "O=C(CC1OCCc2ccccc21)NCCn1cccc1", "note": "(stereo unspecified)", "Percent Effect": -19.46},
      {"compound": "COc1ncccc1C(=O)N1CCCC(c2cc(C)[nH]n2)C1", "note": "(stereo unspecified)", "Percent Effect": -2.172},
      {"compound": "O=C(Nc1ccccc1-c1ccccc1)N1C[C@@H]2CNC[C@]2(C(=O)O)C1", "Percent Effect": -1.582},
      {"compound": "CN(C)c1ncccc1CNS(=O)(=O)c1cc(F)cc(F)c1", "Percent Effect": 128.3},
      {"compound": "Cn1cc(C2=NOC(C(=O)NC3(c4ccccc4)CCCC3)C2)cn1", "note": "(stereo unspecified)", "Percent Effect": 117.7},
      {"compound": "Cn1cc(CN2CC[C@@H](NS(C)(=O)=O)[C@@H]2Cc2cccnc2)cn1.O=C(O)C(F)(F)F.O=C(O)C(F)(F)F", "Percent Effect": 0.0713},
      {"compound": "COc1ncc(C(=O)NCc2ccccc2)cn1", "Percent Effect": -10.01},
      {"compound": "Cc1ccc(C(=O)NC2CCCN(CC(N)=O)C2)c(=O)[nH]1", "note": "(stereo unspecified)", "Percent Effect": 108.8},
      {"compound": "CCCc1nc(C)c(C(=O)NC2CCN(C3CC3)C2)s1", "note": "(stereo unspecified)", "Percent Effect": 4.49},
      {"compound": "CC(C)(CNc1cn[nH]c(=O)c1Cl)c1ccc2c(c1)OCO2", "Percent Effect": 11.94},
      {"compound": "CCN(C)C1COC2(CCN(C(=O)c3cccc(Cl)c3)CC2)C1.O=C(O)C(F)(F)F", "note": "(stereo unspecified)", "Percent Effect": -32.01},
      {"compound": "CCCc1nc(CNc2cc(CS(C)(=O)=O)ccc2Cl)no1", "Percent Effect": -7.067},
      {"compound": "Cn1cc(CN2CCn3cc(CNC(=O)C4CCC4)nc3C2)cn1.O=C(O)C(F)(F)F", "Percent Effect": 18.03},
      {"compound": "Cc1noc(C)c1C1CCCN1CCC(=O)N1CCc2ccccc2C1", "note": "(stereo unspecified)", "Percent Effect": -8.027},
      {"compound": "CCc1nc2n(n1)CC(Nc1cc(C)nc3ncnn13)CC2", "note": "(stereo unspecified)", "Percent Effect": -9.549},
      {"compound": "CN(C)C(=O)C1CCC2(CCN(C(=O)Nc3cccc(F)c3)CC2)O1", "note": "(stereo unspecified)", "Percent Effect": 98.46},
      {"compound": "O=c1[nH]c(C2CCOC2)nc2ccc(Cl)cc12", "note": "(stereo unspecified)", "Percent Effect": -0.06581},
      {"compound": "CNc1cc(N2CCCC2CNCc2ccccn2)ncn1", "note": "(stereo unspecified)", "Percent Effect": -5.969},
      {"compound": "O=C(O)C(c1ccc2c(c1)OCO2)N1CCCC1", "note": "(stereo unspecified)", "Percent Effect": -31.26},
      {"compound": "CN(C(=O)CCC(F)(F)F)c1cccc2ncccc12", "Percent Effect": 2.571},
      {"compound": "COc1c(CNCc2cccc(Cn3cncn3)c2)c(C)nn1C", "Percent Effect": 94.36},
      {"compound": "CC(C)(C)CCS(=O)(=O)NCCc1csc(N2CCCC2)n1", "Percent Effect": -17.7},
      {"compound": "CC(C)CCC(=O)N1CCN(C(=O)c2ccc3nccn3c2)CC1", "Percent Effect": -6.791},
      {"compound": "CN(C)C(=O)COC1COC2(CCN(c3cnccn3)CC2)C1.O=C(O)C(F)(F)F", "note": "(stereo unspecified)", "Percent Effect": 7.565},
      {"compound": "CC(C)CC(C)NC1CCN(c2cccc(-c3cscn3)c2)CC1", "note": "(stereo unspecified)", "Percent Effect": -3.86},
      {"compound": "CCc1n[nH]c(C2CN(C(=O)c3ccnc(C4CC4)n3)CCO2)n1", "note": "(stereo unspecified)", "Percent Effect": 101.3}
    ]}
  ]
}
